These results are taken from PubChem BioAssay (NCI).

This is part of a sample that, as a whole, favours compounds with a hit. Of some 83,000 tested, about 20% had one in any assay.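 Cells were grown in 96-well plates and exposed to the test compound at a single concentration for 48 hours; results are reported as percent growth, with values below 10 considered active.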 A number with no mark means an inactive call. Calls of active or inactive are those of the source.

Some test systems named below: SR leukemia; RPMI-8226 leukemia; OVCAR-8 ovarian; OVCAR-5 ovarian; OVCAR-4 ovarian; SK-OV-3 ovarian; IGROV1 ovarian; OVCAR-3 ovarian; HS 578T breast; NCI/ADR-RES ovarian.
Experiment in all cases: NCI-60 one-dose screen, 48 h (100 = growth as untreated, 0 = no growth, -100 = all killed)
Settings in all cases: 10 µM

Take `O=S(=O)(O)CC(O)CN1CCN(CCO)CC1` (stereo unspecified): the growth in the assay with SR leukemia is 92.4%; in the assay on RPMI-8226 leukemia, 96.3%; in the assay on OVCAR-8 ovarian, 98.8%; with OVCAR-5 ovarian it was 117%; in the assay on OVCAR-4 ovarian it was 114%; in the assay on SK-OV-3 ovarian, 95.3%. The growth in the assay on IGROV1 ovarian is 124%; in the assay on OVCAR-3 ovarian it was 108%; in the assay with HS 578T breast, 104%; in the assay on NCI/ADR-RES ovarian it was 99.7%.
In the case of `O=C1C=CC(=O)N1c1ccc(I)cc1Cl`, the growth in the assay with SR leukemia is 110%; in the assay with RPMI-8226 leukemia, 92.5%; with OVCAR-8 ovarian, 73.7%; in the assay with OVCAR-5 ovarian, 102%; in the assay on OVCAR-4 ovarian, 99.4%; with SK-OV-3 ovarian, 109%. Moreover, the growth was 113% in the assay on IGROV1 ovarian, 118% with OVCAR-3 ovarian, 109% in the assay with HS 578T breast and 97.9% in the assay on NCI/ADR-RES ovarian.
Consider `CCCCNC1(C#N)CCN(Cc2ccccc2)CC1`, for which the growth was 115% in the assay with SR leukemia; 99.2% in the assay on RPMI-8226 leukemia; 96.4% with OVCAR-8 ovarian; 88.9% in the assay with OVCAR-5 ovarian; 103% with OVCAR-4 ovarian; 97.1% in the assay with SK-OV-3 ovarian. For the same compound, the growth was 91.9% in the assay with IGROV1 ovarian, 132% in the assay with OVCAR-3 ovarian, 101% with HS 578T breast and 88.3% in the assay with NCI/ADR-RES ovarian.
In the case of `CCC/C=C(/C(C)=O)C(=O)OCC`, the growth in the assay on SR leukemia was 160%; in the assay with RPMI-8226 leukemia it was 104%; in the assay on OVCAR-8 ovarian, 91.8%; with OVCAR-5 ovarian it was 92.7%; in the assay with OVCAR-4 ovarian it was 89.8%; in the assay on SK-OV-3 ovarian, 117%. Moreover, the growth with IGROV1 ovarian was 126%; in the assay with OVCAR-3 ovarian, 119%; in the assay on HS 578T breast, 114%.
`COc1cc2nn(-c3ccccc3N)nc2cc1OC`: the growth was 111% in the assay with SR leukemia; 100% with RPMI-8226 leukemia; 97.1% in the assay on OVCAR-8 ovarian; 99.6% with OVCAR-5 ovarian; 97.7% in the assay with OVCAR-4 ovarian; 102% in the assay on SK-OV-3 ovarian. The growth in the assay on IGROV1 ovarian was 89%; in the assay on OVCAR-3 ovarian it was 112%; in the assay with HS 578T breast it was 92.6%; in the assay on NCI/ADR-RES ovarian, 97.9%.
On to `CCCOC(=O)C(O)c1ccccc1` (stereo unspecified), for which the growth was 107% in the assay with SR leukemia; 118% in the assay with RPMI-8226 leukemia; 114% in the assay with OVCAR-8 ovarian; 94.9% in the assay on OVCAR-5 ovarian; 119% in the assay with OVCAR-4 ovarian; 107% in the assay with SK-OV-3 ovarian. In addition, the growth with IGROV1 ovarian was 117%; in the assay with OVCAR-3 ovarian, 106%; in the assay on HS 578T breast it was 104%.
Take `O=C(/C=C/C(=O)c1ccccc1)c1ccccc1`: the growth in the assay with SR leukemia is 71.3%; in the assay with RPMI-8226 leukemia, 80.8%; with OVCAR-8 ovarian it was 110%; in the assay with OVCAR-5 ovarian, 115%; with OVCAR-4 ovarian, 108%; in the assay on SK-OV-3 ovarian it was 115%. The growth with IGROV1 ovarian was 113%; with OVCAR-3 ovarian it was 102%.
For the compound `C#Cc1cccc(NC(=O)c2ccc(Cl)cc2Cl)c1`, the growth with SR leukemia is 115%; in the assay with RPMI-8226 leukemia it was 78.1%; in the assay on OVCAR-8 ovarian, 105%; with OVCAR-5 ovarian it was 110%; in the assay with OVCAR-4 ovarian, 95.5%; in the assay with SK-OV-3 ovarian, 95.5%. Further, the growth was 115% in the assay on IGROV1 ovarian, 109% in the assay with OVCAR-3 ovarian and 108% in the assay on HS 578T breast.
With `CC1CCC2C(C)(C)C3CC12CC1OC13C` (stereo unspecified), the growth is 117% in the assay on SR leukemia; 108% in the assay with RPMI-8226 leukemia; 105% in the assay on OVCAR-8 ovarian; 105% with OVCAR-5 ovarian; 99.3% with OVCAR-4 ovarian; 103% in the assay on SK-OV-3 ovarian. The results for the growth in the assay with IGROV1 ovarian, in the assay with OVCAR-3 ovarian and with HS 578T breast were 114%, 110% and 103%, respectively.
As for `CC(=O)Nc1c(C)cc(C)cc1C`, the growth in the assay with SR leukemia was 98.7%; in the assay on RPMI-8226 leukemia it was 111%; in the assay with OVCAR-8 ovarian, 104%; in the assay with OVCAR-5 ovarian, 115%; with OVCAR-4 ovarian, 95.9%; in the assay on SK-OV-3 ovarian, 113%. Also, the growth is 110% in the assay on IGROV1 ovarian, 102% in the assay on OVCAR-3 ovarian, 111% in the assay with HS 578T breast and 99.7% in the assay on NCI/ADR-RES ovarian.
On to `COC(=O)c1ccc(C(C)C)cc1`, for which the growth is 103% in the assay with SR leukemia; 99.9% in the assay with RPMI-8226 leukemia; 106% with OVCAR-8 ovarian; 103% with OVCAR-5 ovarian; 103% with OVCAR-4 ovarian; 83.4% with SK-OV-3 ovarian. The growth was 105% in the assay on IGROV1 ovarian, 103% in the assay with OVCAR-3 ovarian and 119% with HS 578T breast.
Consider `Cc1ncc(C#N)c(N)n1`, for which the growth was 92.4% with SR leukemia; 103% in the assay on RPMI-8226 leukemia; 102% in the assay with OVCAR-8 ovarian; 99.5% with OVCAR-5 ovarian; 92.5% with OVCAR-4 ovarian; 117% in the assay with SK-OV-3 ovarian. Also, the growth in the assay with IGROV1 ovarian is 106%; in the assay with OVCAR-3 ovarian, 110%; in the assay with HS 578T breast, 92.3%.
For `N#Cc1c(N)sc(=S)c2c1CCCC2`, the growth was 93.6% in the assay on SR leukemia; 95.1% in the assay on RPMI-8226 leukemia; 103% in the assay on OVCAR-8 ovarian; 108% in the assay with OVCAR-5 ovarian; 102% in the assay with OVCAR-4 ovarian; 103% in the assay with SK-OV-3 ovarian. Also, the growth with IGROV1 ovarian is 116%; in the assay with OVCAR-3 ovarian it was 113%; in the assay with HS 578T breast, 104%; in the assay with NCI/ADR-RES ovarian, 104%.
With `O=C(Nc1cccc(NC(=O)Nc2cc(C(F)(F)F)ccc2Cl)c1)Nc1cc(C(F)(F)F)ccc1Cl`, the growth is -15.6% (active) with SR leukemia; -14.5% (active) with RPMI-8226 leukemia; 14.3% with OVCAR-8 ovarian; 27.7% in the assay on OVCAR-5 ovarian; 7.2% (active) in the assay with OVCAR-4 ovarian; 36.2% with SK-OV-3 ovarian. Moreover, the growth in the assay with IGROV1 ovarian was 26.9%; in the assay with OVCAR-3 ovarian, -5.64% (active); in the assay on HS 578T breast it was 18.9%.
In the case of `O=c1[nH]nc(SC2CCCCC2)c(=O)[nH]1`, the growth in the assay with SR leukemia is 97.6%; in the assay on RPMI-8226 leukemia, 102%; in the assay on OVCAR-8 ovarian, 101%; with OVCAR-5 ovarian, 99%; in the assay with OVCAR-4 ovarian, 98.9%; in the assay with SK-OV-3 ovarian it was 93.2%. The growth in the assay with IGROV1 ovarian was 101%; with OVCAR-3 ovarian, 96.2%; in the assay on HS 578T breast it was 92%; in the assay with NCI/ADR-RES ovarian it was 94.3%.
As for `CCOC(=O)c1coc(C(=O)OCC)c1C(=O)OCC`, the growth was 113% in the assay on SR leukemia; 126% with RPMI-8226 leukemia; 118% with OVCAR-8 ovarian; 114% in the assay with OVCAR-5 ovarian; 119% in the assay with OVCAR-4 ovarian; 120% in the assay on SK-OV-3 ovarian. For the same compound, the growth in the assay with IGROV1 ovarian was 112%; in the assay on OVCAR-3 ovarian, 111%; with HS 578T breast, 117%; in the assay on NCI/ADR-RES ovarian it was 119%.
